In PubChem BioAssay AID1159570 (Broad Institute, 2015) one finds outcome data, which are given here for 5 compounds.

Results with a measured potency or affinity are listed apart. Active and inactive are the calls of the source. No rule for the calls is given here.

This assay is described as follows: P. falciparum 3D7-ScDHODH growth inhibitors, dose response, SYBR Green, dry powder samples (AID 1159570). As to conditions: SYBR Green fluorescence; series mostly up to 19.5 µM.
For `O=C(NC[C@@H]1CC[C@H]2[C@H](CN2Cc2cc(-c3ccccc3)on2)O1)c1ccc2c(c1)OCO2`, the compound was called inactive.

For the compound `Cc1ccccc1-c1ccccc1[C@H]1[C@@H](C#N)N(C(=O)c2ccccc2)[C@@H]1CO`, the result was inactive.

As to `COc1ccc(S(=O)(=O)Nc2ccc3c(c2)CC(=O)N([C@@H](C)CO)C[C@H](C)[C@H](CN(C)S(=O)(=O)c2ccc(OC)cc2)O3)cc1`, the call was inactive.

On to `C[C@@H]1CN([C@H](C)CO)C(=O)c2cccc(NC(=O)c3ccc(-c4nccs4)cc3)c2O[C@H]1CN(C)Cc1ccc(C(F)(F)F)cc1`, for which the result was inactive.

As to `COc1cccc(C#Cc2ccc([C@H]3[C@@H](CO)N(C(=O)c4ccccn4)[C@H]3C#N)cc2)c1`, the compound was classed as inactive.
